Source: PubChem BioAssay
Active and inactive are the calls of the source. Unless noted, the rule behind the calls is not given here.

Legend:
[1] = HepG2 liver cancer cell viability effects, profiling panel, resazurin fluorescence, 24 h, PK04 Diversity Set (AID 1172); conditions: higher = more signal
[2] = basal S. cerevisiae growth modulation, no modifier, primary screen, OD600, strain BY4716, 24 h, basal condition (AID 1173); conditions: OD600, 24 h, higher = more signal, called active from +8 up or from −8 down
[3] = MM1S myeloma cell viability, profiling panel, resazurin fluorescence, basal, 24 h, PK04 Diversity Set (AID 1174); conditions: higher = more signal, called active from +8 up or from −8 down;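 note: MM1S multiple myeloma cell line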
[4] = target: Dihydroorotate dehydrogenase (quinone), mitochondrial (Plasmodium falciparum (isolate 3D7)) (UniProt Q08210); assay: PfDHODH enzyme inhibitors, primary screen, biochemical, C-terminal His tag, absorbance 600 nm (AID 1175); conditions: DCIP absorbance 600 nm, higher = more signal, called active from +8 up or from −8 down;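 note: recombinant parasite enzyme with a five histidine tag at its C terminus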
[5] = P. aeruginosa biofilm formation inhibitors, primary screen, strain PAO1, LB-PBS medium, absorbance 600 nm (AID 1176); conditions: P. aeruginosa PAO1 growth/biofilm, A600, 12 h; higher = more signal
[6] = S. cerevisiae RM11-1a growth modifiers, primary screen, strain RM11-1a, OD600, basal, 24 h (AID 1177); conditions: OD600, 24 h, higher = more signal, called active from +8 up or from −8 down;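 note: cultures grown under basal conditions with no added stressor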
[7] = E. coli acrAB mutant growth effects, primary screen, E. coli filamentation inducers, strain DRC39, OD650, 24 h (AID 1178); conditions: higher = more signal, called active from +8 up or from −8 down;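 note: growth measured as culture turbidity by optical density at 650 nm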
[8] = E. coli acrAB mutant growth effects, primary screen, E. coli filamentation inducers, strain DRC39, OD650, 48 h (AID 1179);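 note: screen aims at cell division blockers that make cells filament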; conditions: E. coli DRC39 delta-acrAB growth, higher = more signal, called active from +8 up or from −8 down
[9] = RPMI8226 myeloma cell viability, profiling panel, resazurin fluorescence, basal, 24 h, PK04 Diversity Set (AID 1180); conditions: higher = more signal;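 note: RPMI8826 multiple myeloma cell line at 5000 cells per well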
[10] = target: E3 ubiquitin-protein ligase XIAP (Homo sapiens) (UniProt P98170); assay: XIAP binders, primary screen, biophysical, small-molecule microarray, fluorescence 635 nm (AID 1181); conditions: small-molecule microarray binding, higher = more signal;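 note: score merges 667 nm emission and signal to noise over triplicate slides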
[11] = system: XIP peptide (Xip251-270) binding; assay: small-molecule binders of XIP peptide, primary screen, biochemical, small-molecule microarray, fluorescence 635/667 nm, 0.1 µg/mL protein (AID 1182); conditions: fluorescent protein binding, 635 nm, higher = more signal, called active from +8 up or from −8 down
XIP peptide (Xip251-270) = assay: small-molecule binders of XIP peptide, primary screen, biochemical, small-molecule microarray, fluorescence 635/667 nm, 0.5 µg/mL protein (AID 1183); conditions: small-molecule microarray binding, fluorescence 635 nm; higher = more signal
[12] = Plasmodium falciparum growth inhibition, primary screen, strain 3D7, DAPI fluorescence, 100 nL (AID 1184);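 note: parasites grown inside human red blood cells in medium with human serum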; conditions: P. falciparum 3D7 growth, 3 d, higher = more signal
[13] = target: Homeobox protein Hox-A13 (Mus musculus) (UniProt Q62424); assay: inhibitors of HoxA13-DNA binding, primary screen, biochemical, fluorescence polarization, labeled oligonucleotide (AID 1185); conditions: 15 min, higher = more signal, called active from +8 up or from −8 down
[14] = inhibitors of hydroxyurea-induced Chk1 phosphorylation, primary screen, imaging, HeLa, phospho-Chk1 antibody, percent positive cells (AID 1186); conditions: hydroxyurea-induced phospho-Chk1 immunofluorescence imaging, higher = more signal
[15] = inhibitors of hydroxyurea-induced Chk1 phosphorylation, primary screen, imaging, HeLa, phospho-Chk1 nuclear intensity (AID 1187); conditions: hydroxyurea-induced phospho-Chk1 immunofluorescence imaging, higher = more signal

Homeobox protein Hox-A13 (Mus musculus), sequence (Q62424 whole entry, looked up): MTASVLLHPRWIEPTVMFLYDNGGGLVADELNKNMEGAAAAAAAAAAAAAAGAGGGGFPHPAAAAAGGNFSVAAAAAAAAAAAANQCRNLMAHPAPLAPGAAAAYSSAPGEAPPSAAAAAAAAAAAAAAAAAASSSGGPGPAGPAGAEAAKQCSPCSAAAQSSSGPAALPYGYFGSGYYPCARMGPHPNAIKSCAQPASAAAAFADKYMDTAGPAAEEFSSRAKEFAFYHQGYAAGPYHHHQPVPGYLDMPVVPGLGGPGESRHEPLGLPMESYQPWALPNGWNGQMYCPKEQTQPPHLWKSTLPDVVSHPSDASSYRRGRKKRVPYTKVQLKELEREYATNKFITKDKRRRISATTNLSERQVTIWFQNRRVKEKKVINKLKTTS
E3 ubiquitin-protein ligase XIAP (Homo sapiens), sequence (P98170 whole entry, looked up): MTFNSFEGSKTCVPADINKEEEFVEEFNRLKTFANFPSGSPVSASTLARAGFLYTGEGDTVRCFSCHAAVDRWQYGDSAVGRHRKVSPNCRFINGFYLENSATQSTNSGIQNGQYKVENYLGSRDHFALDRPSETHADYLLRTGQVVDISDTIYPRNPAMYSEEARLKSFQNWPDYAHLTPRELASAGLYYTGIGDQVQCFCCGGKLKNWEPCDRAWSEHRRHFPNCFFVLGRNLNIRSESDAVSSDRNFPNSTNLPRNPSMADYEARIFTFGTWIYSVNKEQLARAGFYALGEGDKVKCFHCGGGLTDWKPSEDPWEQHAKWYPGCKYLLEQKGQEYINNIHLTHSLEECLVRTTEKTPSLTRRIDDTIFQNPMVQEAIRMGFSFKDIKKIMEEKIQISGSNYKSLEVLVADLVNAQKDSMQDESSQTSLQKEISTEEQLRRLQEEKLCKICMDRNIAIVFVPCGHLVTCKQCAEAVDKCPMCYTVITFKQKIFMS
Dihydroorotate dehydrogenase (quinone), mitochondrial (Plasmodium falciparum (isolate 3D7)), sequence (Q08210 whole entry, looked up): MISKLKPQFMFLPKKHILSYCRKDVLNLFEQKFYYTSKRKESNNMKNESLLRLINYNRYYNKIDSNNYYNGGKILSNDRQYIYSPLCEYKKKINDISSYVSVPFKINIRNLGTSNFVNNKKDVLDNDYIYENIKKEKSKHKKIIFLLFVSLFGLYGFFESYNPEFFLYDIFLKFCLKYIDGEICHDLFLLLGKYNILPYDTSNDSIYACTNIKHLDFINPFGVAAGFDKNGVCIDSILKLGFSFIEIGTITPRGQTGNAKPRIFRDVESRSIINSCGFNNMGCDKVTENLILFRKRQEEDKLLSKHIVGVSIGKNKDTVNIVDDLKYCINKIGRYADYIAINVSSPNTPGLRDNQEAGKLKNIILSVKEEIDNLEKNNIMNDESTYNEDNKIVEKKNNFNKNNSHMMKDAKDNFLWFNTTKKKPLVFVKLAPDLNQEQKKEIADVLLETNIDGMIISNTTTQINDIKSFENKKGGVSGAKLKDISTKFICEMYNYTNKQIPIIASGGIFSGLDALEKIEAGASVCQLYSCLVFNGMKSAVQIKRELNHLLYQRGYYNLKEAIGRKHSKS

Row | SMILES | z-score [1] | z-score [2] | z-score [3] | composite z-score [4] | z-score [5] | z-score [6] | z-score [7] | z-score [8] | z-score [9] | composite z-score [10] | composite z-score [11] | composite z-score (XIP peptide (Xip251-270)) | z-score [12] | z-score [13] | z-score [14] | z-score [15]
1 | COc1cc(CO)cc(I)c1O[C@H]1C=C(C(=O)NCCO)C[C@@H](N(CCN2CCOCC2)C(=O)C2CCOC2)[C@@H]1O (stereo partly drawn) | 1.66 | -2.49 (inactive) | 0.85 (inactive) | 0.938 (inactive) | 0.355 (inactive) | 0.0222 (inactive) | 2.68 (inactive) | 1.5 (inactive) | 0.923 | 0.02 | 0.384 (inactive) | 0.551 | 0.199 | -7.57 (inactive) | -0.182 (inactive) | 0.246 (inactive)
2 | COC(=O)C=C(CC(O)c1cccc(Cl)c1)OC (stereo not drawn) | -0.0421 | -11.9 (active) | 0.427 (inactive) | -1 (inactive) | -1.07 (inactive) | -1.85 (inactive) | -0.246 (inactive) | 0.861 (inactive) | -0.219 | -0.169 | 0.633 (inactive) | 0.744 | -0.0951 | -1.42 (inactive) | -1.22 (inactive) | -1.18 (inactive)
3 | COC(=O)C(CC#Cc1ccc2c(c1)[C@]1(C(=O)N2)[C@H](c2ccc(O)cc2)N2[C@H](c3ccccc3)[C@H](c3ccccc3)OC(=O)[C@H]2[C@@H]1C(=O)Nc1nc2ccccc2s1)C(=O)OC | 0.0384 | -1.11 (inactive) | 1.05 (inactive) | -5.21 (inactive) | 1.27 (inactive) | -1.44 (inactive) | 0.666 (inactive) | 1.04 (inactive) | 0.12 | -0.313 | 1.09 (inactive) | 0.833 | -0.591 | -0.645 (inactive) | -0.0827 (inactive) | -0.46 (inactive)
4 | COCCOC(=O)N1C(=O)[C@@]2(c3cc(C#CC4=CCCCC4)ccc31)[C@H](c1ccc(O)cc1)N1[C@H](c3ccccc3)[C@H](c3ccccc3)OC(=O)[C@H]1[C@@H]2C(N)=O | -0.74 | -0.167 (inactive) | -1.85 (inactive) | -1.06 (inactive) | 0.318 (inactive) | 0.654 (inactive) | 0.066 (inactive) | 0.552 (inactive) | -2.95 | 0.0435 | 0.181 (inactive) | 0.751 | -0.0117 | -1.22 (inactive) | 0.0809 (inactive) | 0.185 (inactive)
5 | CN1C2C=C(CCCO)C(C3C(=O)N(C(N)=O)C(=O)C32)C1c1ccc(CN2CCCC2)cc1 (stereo not drawn) | -0.163 | 0.464 (inactive) | -0.508 (inactive) | -0.157 (inactive) | 0.661 (inactive) | -0.56 (inactive) | 0.359 (inactive) | 0.259 (inactive) | -0.287 | -0.0703 | 0.276 (inactive) | 0.297 | 0.446 | -5.26 (inactive) | 0.0965 (inactive) | -0.0741 (inactive)
6 | CC(C)(C)OC(=O)CC[C@@]1(C(N)=O)N=C(c2ccc(OCCCO)cc2)O[C@@H]1c1ccccc1 | -0.175 | -0.63 (inactive) | -0.121 (inactive) | 0.0187 (inactive) | 0.469 (inactive) | -0.412 (inactive) | -0.352 (inactive) | -1.12 (inactive) | -0.359 | -0.18 | 0.222 (inactive) | 0.355 | -0.589 | -3.33 (inactive) | 0.335 (inactive) | -0.0302 (inactive)
7 | O=C1O[C@H](c2ccccc2)[C@H](c2ccccc2)N2[C@H]1[C@@H](C(=O)N1CCN(c3ncccn3)CC1)[C@]1(C(=O)Nc3ccc(C#CC4=CCCCC4)cc31)[C@H]2c1ccc(O)cc1 | 1.03 | 0.866 (inactive) | 0.0054 (inactive) | -0.457 (inactive) | 0.902 (inactive) | 2.46 (inactive) | 0.105 (inactive) | 0.557 (inactive) | -0.441 | -0.0559 | 0.28 (inactive) | 0.815 | -0.953 | 2.84 (inactive) | -0.329 (inactive) | -0.513 (inactive)
8 | COC(=O)[C@@]1(Cc2ccc(F)cc2)[C@H]2c3cc(C(=O)N(C)C)n(CC4CC4)c3C[C@H]2CN1C(=O)c1ccccc1 | -0.881 | 1.78 (inactive) | -1.37 (inactive) | -0.0778 (inactive) | 0.206 (inactive) | 0.479 (inactive) | -0.868 (inactive) | -0.398 (inactive) | -2.09 | 0.454 | 0.308 (inactive) | 0.524 | -1.33 | -2.84 (inactive) | -1.45 (inactive) | -1.76 (inactive)
9 | C=CCNC(=O)[C@H]1[C@@H]2C(=O)O[C@@H](c3ccccc3)[C@@H](c3ccccc3)N2[C@@H](c2ccc(OCCO)cc2)[C@]12C(=O)Nc1ccc(C#CC3=CCCCC3)cc12 | 0.735 | 2.06 (inactive) | -1.21 (inactive) | 0.472 (inactive) | 0.269 (inactive) | 2.97 (inactive) | 0.0358 (inactive) | -0.198 (inactive) | -2.77 | 0.0435 | 0.116 (inactive) | 0.731 | -1.19 | 3.25 (inactive) | 0.151 (inactive) | 0.359 (inactive)
10 | COCCOC(=O)N1C(=O)[C@@]2(c3cc(C#CC4=CCCCC4)ccc31)[C@H](C(N)=O)[C@H]1C(=O)O[C@H](c3ccccc3)[C@H](c3ccccc3)N1[C@@H]2c1ccc(OCCO)cc1 | -0.746 | 1.04 (inactive) | -1.95 (inactive) | 0.948 (inactive) | 1.67 (inactive) | 2.53 (inactive) | 0.0123 (inactive) | 0.505 (inactive) | -3.18 | -0.102 | 0.134 (inactive) | 0.729 | -2 | 2.15 (inactive) | -0.116 (inactive) | -0.321 (inactive)
11 | C=CCC(OC(C)=O)[C@@H]1[C@@H](N(Cc2ccc(-c3cccc(C(F)(F)F)c3)o2)C(=O)c2ccc(-c3ccccc3)cc2)c2cc(OCCCO)ccc2N1C(=O)c1ccc(-c2ccccc2)cc1 (stereo partly drawn) | -0.645 | 1.03 (inactive) | 0.0516 (inactive) | 0.0524 (inactive) | 0.268 (inactive) | 0.609 (inactive) | -0.386 (inactive) | -0.487 (inactive) | 0.0033 | 0.0471 | -0.462 (inactive) | -1.09 | -0.29 | -0.737 (inactive) | 0.216 (inactive) | 0.187 (inactive)
12 | CC(C)(C)OC(=O)CC[C@@]12N=C(c3ccc(OCCCO)cc3)O[C@@H]1c1ccccc1N(CCS(=O)(=O)c1ccccc1)C2=O | -0.223 | 0.508 (inactive) | -1.95 (inactive) | -0.298 (inactive) | 0.218 (inactive) | 1.44 (inactive) | 1.25 (inactive) | 1.56 (inactive) | -0.835 | 0.0801 | -0.204 (inactive) | 0.569 | -1.7 | -3.42 (inactive) | -0.739 (inactive) | -0.767 (inactive)
13 | C=CCNC(=O)[C@H]1[C@@H]2C(=O)O[C@@H](c3ccccc3)[C@@H](c3ccccc3)N2[C@@H](c2ccc(OCCO)cc2)[C@]12C(=O)N(C(=O)OCCOC)c1ccccc12 | -0.732 | 1.41 (inactive) | -0.738 (inactive) | 1.17 (inactive) | 1.11 (inactive) | 2.32 (inactive) | -0.595 (inactive) | -1.27 (inactive) | -0.0749 | -0.0969 | 0.95 (inactive) | 0.846 | -1.63 | -4.21 (inactive) | -0.105 (inactive) | -0.0934 (inactive)
14 | CN1C(=O)C2C=CC(C(O)C3CCCCC3)N(Nc3ccc([N+](=O)[O-])cc3[N+](=O)[O-])C2C1=O (stereo not drawn) | -0.248 | 0.819 (inactive) | -0.778 (inactive) | -0.877 (inactive) | -0.159 (inactive) | -0.0006 (inactive) | -0.719 (inactive) | -0.556 (inactive) | -0.373 | 0.618 | 0.514 (inactive) | 0.487 | 0.501 | -2.4 (inactive) | 0.168 (inactive) | 0.377 (inactive)
15 | COc1ccc(C(O)C2C=CC3C(=O)NC(=O)C3N2Nc2ccccn2)cc1 (stereo not drawn) | -0.396 | 0.0843 (inactive) | -0.285 (inactive) | 0.91 (inactive) | 0.366 (inactive) | 0.31 (inactive) | -0.276 (inactive) | -0.401 (inactive) | -0.721 | -0.893 | -1.2 (inactive) | 0.658 | 0.557 | -1.88 (inactive) | 0.723 (inactive) | 0.51 (inactive)
16 | CC(CO)N1C(=O)[C@@H]2C3C(=O)OCCC/C=C\[C@H]3OC23C=CCN(c2ccc4ccccc4c2)C(=O)[C@@H]13 (stereo partly drawn) | -0.757 | -0.55 (inactive) | -0.208 (inactive) | 0.575 (inactive) | -0.456 (inactive) | 0.179 (inactive) | 0.162 (inactive) | 0.703 (inactive) | -0.0216 | -0.0989 | 0.372 (inactive) | 0.0016 | 0.252 | -3.77 (inactive) | -0.663 (inactive) | -0.182 (inactive)
17 | CN(C)CCCC[C@@H]1NC(=O)[C@H]2C[C@@H](C(=O)NCCCCCNC(=O)CS)[C@@H](c3cccc(OCCO)c3)N2C1=O | 0.373 | -0.646 (inactive) | -0.212 (inactive) | -0.286 (inactive) | 0.643 (inactive) | -0.569 (inactive) | -0.197 (inactive) | -0.32 (inactive) | -0.421 | -0.244 | 1.2 (inactive) | 0.567 | -0.103 | -3.25 (inactive) | -0.244 (inactive) | -0.144 (inactive)
18 | COc1cc2c(cc1OC)CN(C(=O)[C@H]1[C@@H]3C(=O)O[C@@H](c4ccccc4)[C@@H](c4ccccc4)N3[C@@H](c3ccc(O)cc3)[C@]13C(=O)Nc1ccc(C#CCNC(N)=O)cc13)CC2 | 0.543 | 0.16 (inactive) | 0.187 (inactive) | -2.16 (inactive) | 0.305 (inactive) | 0.0092 (inactive) | 0.537 (inactive) | 0.0455 (inactive) | 0.592 | -0.202 | -0.564 (inactive) | 0.497 | -0.599 | -1.24 (inactive) | -0.192 (inactive) | -0.245 (inactive)
